{"source": "paper PMC7862700", "about": "“An all-to-all approach to the identification of sequence-specific readers for epigenetic DNA modifications on cytosine”", "assay_in_all_cases": "DAPPL (digital affinity profiling via proximity ligation, sequencing); 10 mM Tris-HCl pH 7.5, 50 mM NaCl, 1 mM DTT, 4% glycerol, room temperature, 30 min; GST-TFs on glutathione beads, 16-mer random dsDNA library, 0.1% formaldehyde crosslink after washing; high values mean tight binding", "conditions_in_all_cases": "protein: recombinant; tags: N-terminal GST; dsDNA, one strand shown", "key": {"GABPA": {"biological_target": "T1, GABPA (Homo sapiens, UniProt Q06546 1-454)", "T1 sequence": "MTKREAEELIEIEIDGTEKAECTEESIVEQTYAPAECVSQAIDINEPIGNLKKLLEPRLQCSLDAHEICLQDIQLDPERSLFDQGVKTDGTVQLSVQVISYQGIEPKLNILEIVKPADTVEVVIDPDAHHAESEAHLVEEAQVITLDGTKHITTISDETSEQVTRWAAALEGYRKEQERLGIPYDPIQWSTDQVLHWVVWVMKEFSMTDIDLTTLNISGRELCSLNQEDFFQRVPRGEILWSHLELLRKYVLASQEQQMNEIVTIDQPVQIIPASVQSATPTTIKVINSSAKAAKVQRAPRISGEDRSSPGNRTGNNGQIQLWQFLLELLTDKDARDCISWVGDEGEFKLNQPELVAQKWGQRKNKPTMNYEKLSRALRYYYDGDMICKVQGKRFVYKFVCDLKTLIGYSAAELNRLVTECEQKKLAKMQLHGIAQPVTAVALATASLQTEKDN", "outline": "(§1)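 Binding signal is each hexamer's read frequency for a factor divided by its frequency in the tag-only sample. The factors were GST-fused human transcription factors from yeast, captured on glutathione beads, DNA-barcoded and pooled with that sample. Pools were incubated with 200 nmole of a random double-stranded 16-mer DNA library in Tris/NaCl/DTT/glycerol buffer at room temperature for 30 min, then washed, crosslinked with 0.1% formaldehyde, proximity-ligated with BsaI/T4 ligase (1 h, 37 °C), PCR-amplified and sequenced on an Illumina NextSeq500.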"}, "ERG": {"biological_target": "T2, ERG (Homo sapiens, UniProt P11308 1-479)", "T2 sequence": "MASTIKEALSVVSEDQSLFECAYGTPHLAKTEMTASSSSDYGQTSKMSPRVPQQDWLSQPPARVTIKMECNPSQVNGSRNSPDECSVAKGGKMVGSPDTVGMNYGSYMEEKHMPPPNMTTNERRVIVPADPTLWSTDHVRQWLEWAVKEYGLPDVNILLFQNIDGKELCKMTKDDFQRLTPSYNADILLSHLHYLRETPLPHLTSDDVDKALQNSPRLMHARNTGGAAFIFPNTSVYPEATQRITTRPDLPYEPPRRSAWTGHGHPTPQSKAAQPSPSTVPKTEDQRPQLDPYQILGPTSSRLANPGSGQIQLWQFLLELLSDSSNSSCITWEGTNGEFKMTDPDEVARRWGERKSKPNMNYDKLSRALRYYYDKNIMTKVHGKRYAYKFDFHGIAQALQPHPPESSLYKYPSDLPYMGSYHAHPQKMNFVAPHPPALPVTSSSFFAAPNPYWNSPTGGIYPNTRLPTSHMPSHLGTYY", "outline": "as §1"}, "ELF1": {"biological_target": "ELF1 (Homo sapiens, UniProt P32519 1-619)", "sequence (P32519 whole entry)": "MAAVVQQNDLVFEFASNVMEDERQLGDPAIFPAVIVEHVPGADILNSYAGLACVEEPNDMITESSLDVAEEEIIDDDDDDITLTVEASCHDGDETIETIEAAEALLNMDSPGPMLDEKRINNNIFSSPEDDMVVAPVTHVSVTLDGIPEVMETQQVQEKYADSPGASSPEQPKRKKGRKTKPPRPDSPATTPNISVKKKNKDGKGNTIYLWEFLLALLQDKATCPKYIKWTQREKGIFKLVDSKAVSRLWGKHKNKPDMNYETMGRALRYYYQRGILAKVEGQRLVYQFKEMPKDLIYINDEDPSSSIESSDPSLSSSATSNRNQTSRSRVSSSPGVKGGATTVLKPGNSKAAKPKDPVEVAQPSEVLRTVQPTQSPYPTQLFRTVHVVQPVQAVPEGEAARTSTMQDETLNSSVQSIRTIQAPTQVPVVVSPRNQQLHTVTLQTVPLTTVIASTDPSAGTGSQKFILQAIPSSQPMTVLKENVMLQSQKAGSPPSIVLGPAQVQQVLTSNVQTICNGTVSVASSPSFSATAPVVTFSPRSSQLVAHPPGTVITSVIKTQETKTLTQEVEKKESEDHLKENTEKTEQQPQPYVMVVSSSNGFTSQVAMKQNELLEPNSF", "outline": "as §1"}, "SPIB": {"biological_target": "SPIB (Homo sapiens, UniProt Q01892 1-262)", "sequence (Q01892 whole entry)": "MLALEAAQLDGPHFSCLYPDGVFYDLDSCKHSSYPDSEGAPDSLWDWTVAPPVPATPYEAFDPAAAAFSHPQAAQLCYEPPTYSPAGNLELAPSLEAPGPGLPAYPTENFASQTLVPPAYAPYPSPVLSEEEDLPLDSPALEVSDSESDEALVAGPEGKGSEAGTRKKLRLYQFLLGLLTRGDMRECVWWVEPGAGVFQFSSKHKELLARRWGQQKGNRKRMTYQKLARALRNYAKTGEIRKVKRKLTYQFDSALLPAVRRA", "outline": "as §1"}, "FEV": {"biological_target": "T3, FEV (Homo sapiens, UniProt Q99581 1-238)", "T3 sequence": "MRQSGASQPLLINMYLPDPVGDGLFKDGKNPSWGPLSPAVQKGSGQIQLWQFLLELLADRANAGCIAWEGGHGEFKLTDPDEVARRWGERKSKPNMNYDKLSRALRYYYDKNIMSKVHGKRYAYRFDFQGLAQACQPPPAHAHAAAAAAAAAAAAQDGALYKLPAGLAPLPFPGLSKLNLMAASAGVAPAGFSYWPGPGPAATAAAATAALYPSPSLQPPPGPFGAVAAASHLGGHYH", "outline": "as §1"}, "ETV5": {"biological_target": "ETV5 (Homo sapiens, UniProt P41161 1-510)", "sequence (P41161 whole entry)": "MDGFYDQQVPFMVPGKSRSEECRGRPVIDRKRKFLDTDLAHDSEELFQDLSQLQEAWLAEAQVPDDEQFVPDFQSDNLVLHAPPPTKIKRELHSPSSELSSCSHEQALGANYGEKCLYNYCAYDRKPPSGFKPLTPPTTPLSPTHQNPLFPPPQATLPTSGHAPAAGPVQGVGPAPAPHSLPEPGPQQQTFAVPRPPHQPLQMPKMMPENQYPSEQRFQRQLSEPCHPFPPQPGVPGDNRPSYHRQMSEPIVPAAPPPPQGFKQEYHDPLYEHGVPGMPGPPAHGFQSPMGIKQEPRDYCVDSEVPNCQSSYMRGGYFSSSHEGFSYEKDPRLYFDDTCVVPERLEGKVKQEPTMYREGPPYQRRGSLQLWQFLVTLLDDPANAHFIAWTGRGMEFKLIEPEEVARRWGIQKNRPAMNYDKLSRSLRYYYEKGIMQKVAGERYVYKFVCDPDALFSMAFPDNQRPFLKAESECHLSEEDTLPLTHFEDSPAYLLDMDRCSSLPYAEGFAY", "outline": "as §1"}, "ELF4": {"biological_target": "ELF4 (Homo sapiens, UniProt Q99607 1-663)", "sequence (Q99607 whole entry)": "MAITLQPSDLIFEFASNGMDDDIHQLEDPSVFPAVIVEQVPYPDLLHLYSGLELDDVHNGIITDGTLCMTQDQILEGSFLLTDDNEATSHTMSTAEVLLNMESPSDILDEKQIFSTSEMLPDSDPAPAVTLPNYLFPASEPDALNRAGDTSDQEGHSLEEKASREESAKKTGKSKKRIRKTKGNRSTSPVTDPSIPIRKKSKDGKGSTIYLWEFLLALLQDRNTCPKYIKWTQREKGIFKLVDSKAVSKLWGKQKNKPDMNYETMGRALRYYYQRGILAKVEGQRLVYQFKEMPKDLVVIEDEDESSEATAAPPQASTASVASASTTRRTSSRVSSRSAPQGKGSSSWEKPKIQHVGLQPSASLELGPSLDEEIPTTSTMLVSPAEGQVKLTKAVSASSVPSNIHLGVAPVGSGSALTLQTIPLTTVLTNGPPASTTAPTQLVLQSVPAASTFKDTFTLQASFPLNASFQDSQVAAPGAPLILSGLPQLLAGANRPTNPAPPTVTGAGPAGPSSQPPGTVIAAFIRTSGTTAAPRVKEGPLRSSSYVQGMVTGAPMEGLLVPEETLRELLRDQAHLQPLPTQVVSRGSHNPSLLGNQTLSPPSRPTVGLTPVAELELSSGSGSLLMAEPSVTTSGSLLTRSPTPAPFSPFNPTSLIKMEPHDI", "outline": "as §1"}, "ETV1": {"biological_target": "ETV1 (Homo sapiens, UniProt P50549 1-477)", "sequence (P50549 whole entry)": "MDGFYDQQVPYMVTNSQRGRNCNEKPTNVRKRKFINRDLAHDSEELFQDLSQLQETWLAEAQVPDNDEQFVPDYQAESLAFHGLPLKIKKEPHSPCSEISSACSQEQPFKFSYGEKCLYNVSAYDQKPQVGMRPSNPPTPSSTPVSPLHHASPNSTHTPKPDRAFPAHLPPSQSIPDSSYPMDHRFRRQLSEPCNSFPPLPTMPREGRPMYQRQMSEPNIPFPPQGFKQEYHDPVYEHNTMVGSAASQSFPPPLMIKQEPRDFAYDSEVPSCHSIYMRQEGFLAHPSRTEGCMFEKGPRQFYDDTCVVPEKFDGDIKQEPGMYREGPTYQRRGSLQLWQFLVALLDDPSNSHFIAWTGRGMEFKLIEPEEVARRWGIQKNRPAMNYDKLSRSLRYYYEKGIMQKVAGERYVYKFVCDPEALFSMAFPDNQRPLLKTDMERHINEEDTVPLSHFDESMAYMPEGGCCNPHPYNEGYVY", "outline": "as §1"}, "ERF": {"biological_target": "T4, ERF (Homo sapiens, UniProt P50548 1-548)", "T4 sequence": "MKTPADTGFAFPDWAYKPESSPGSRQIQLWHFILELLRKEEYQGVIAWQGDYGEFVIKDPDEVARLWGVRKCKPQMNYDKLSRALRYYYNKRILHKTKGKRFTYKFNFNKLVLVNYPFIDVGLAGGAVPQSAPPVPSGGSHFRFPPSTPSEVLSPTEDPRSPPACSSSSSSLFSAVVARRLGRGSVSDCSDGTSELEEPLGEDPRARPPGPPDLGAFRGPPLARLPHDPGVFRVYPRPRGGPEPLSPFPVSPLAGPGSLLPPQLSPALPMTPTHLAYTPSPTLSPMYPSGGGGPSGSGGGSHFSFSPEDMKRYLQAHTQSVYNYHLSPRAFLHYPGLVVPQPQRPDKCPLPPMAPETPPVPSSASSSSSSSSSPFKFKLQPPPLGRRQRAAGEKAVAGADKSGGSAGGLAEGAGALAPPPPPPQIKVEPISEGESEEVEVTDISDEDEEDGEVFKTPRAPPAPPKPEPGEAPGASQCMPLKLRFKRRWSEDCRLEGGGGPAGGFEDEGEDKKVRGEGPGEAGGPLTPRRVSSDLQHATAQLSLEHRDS", "outline": "as §1"}, "ETV3L": {"biological_target": "T5, ETV3L (Homo sapiens, UniProt Q6ZN32 1-361)", "T5 sequence": "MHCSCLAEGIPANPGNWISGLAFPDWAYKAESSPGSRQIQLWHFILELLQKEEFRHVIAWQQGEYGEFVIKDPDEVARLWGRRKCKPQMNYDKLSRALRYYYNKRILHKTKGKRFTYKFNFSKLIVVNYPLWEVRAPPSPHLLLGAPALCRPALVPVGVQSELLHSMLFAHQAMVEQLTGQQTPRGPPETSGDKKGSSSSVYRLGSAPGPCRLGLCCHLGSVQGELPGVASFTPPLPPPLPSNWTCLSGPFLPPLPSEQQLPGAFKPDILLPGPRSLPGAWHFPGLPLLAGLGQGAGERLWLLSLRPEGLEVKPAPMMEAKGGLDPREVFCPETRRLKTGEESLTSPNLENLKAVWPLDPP", "outline": "as §1"}, "ETS2": {"biological_target": "T6, ETS2 (Homo sapiens, UniProt P15036 1-469)", "T6 sequence": "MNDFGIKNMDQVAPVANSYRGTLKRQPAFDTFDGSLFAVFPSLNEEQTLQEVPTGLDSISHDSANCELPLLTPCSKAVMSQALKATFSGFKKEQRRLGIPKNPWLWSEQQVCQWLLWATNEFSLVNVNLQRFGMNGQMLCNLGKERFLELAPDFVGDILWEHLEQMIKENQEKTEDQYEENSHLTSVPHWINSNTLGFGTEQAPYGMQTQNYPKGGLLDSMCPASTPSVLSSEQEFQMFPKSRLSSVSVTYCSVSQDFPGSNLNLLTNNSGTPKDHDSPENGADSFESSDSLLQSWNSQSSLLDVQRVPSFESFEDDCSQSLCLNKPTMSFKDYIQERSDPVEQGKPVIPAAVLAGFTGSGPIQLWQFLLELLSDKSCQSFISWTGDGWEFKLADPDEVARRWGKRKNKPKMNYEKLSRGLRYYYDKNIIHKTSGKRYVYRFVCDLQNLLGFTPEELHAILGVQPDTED", "outline": "as §1"}, "ETV3": {"biological_target": "T7, ETV3 (Homo sapiens, UniProt P41162-2 1-143)", "T7 sequence": "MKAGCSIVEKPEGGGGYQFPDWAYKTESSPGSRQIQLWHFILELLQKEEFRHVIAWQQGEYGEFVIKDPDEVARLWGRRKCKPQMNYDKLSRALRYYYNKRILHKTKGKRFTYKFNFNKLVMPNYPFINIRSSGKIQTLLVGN", "outline": "as §1"}}}
{"sequence": "AGCGCT", "values": [{"measurement": "binding signal", "setting": "GABPA", "result": "1.04 fold enrichment (6-mer frequency, TF over GST control)"}, {"measurement": "binding signal", "setting": "ERG", "result": "1.02 fold enrichment (6-mer frequency, TF over GST control)"}, {"measurement": "binding signal", "setting": "ELF1", "result": "1.05 fold enrichment (6-mer frequency, TF over GST control)"}, {"measurement": "binding signal", "setting": "SPIB", "result": "1.09 fold enrichment (6-mer frequency, TF over GST control)"}, {"measurement": "binding signal", "setting": "FEV", "result": "1 fold enrichment (6-mer frequency, TF over GST control)"}, {"measurement": "binding signal", "setting": "ETV5", "result": "1.01 fold enrichment (6-mer frequency, TF over GST control)"}, {"measurement": "binding signal", "setting": "ELF4", "result": "1.06 fold enrichment (6-mer frequency, TF over GST control)"}, {"measurement": "binding signal", "setting": "ETV1", "result": "1.02 fold enrichment (6-mer frequency, TF over GST control)"}, {"measurement": "binding signal", "setting": "ERF", "result": "1.04 fold enrichment (6-mer frequency, TF over GST control)"}, {"measurement": "binding signal", "setting": "ETV3L", "result": "1.08 fold enrichment (6-mer frequency, TF over GST control)"}, {"measurement": "binding signal", "setting": "ETS2", "result": "1.09 fold enrichment (6-mer frequency, TF over GST control)"}, {"measurement": "binding signal", "setting": "ETV3", "result": "1.01 fold enrichment (6-mer frequency, TF over GST control)"}]}
